SMILES strings stand for the structures. Screen size: about 52,000 compounds; about 4,300 (8.3%) were called active. This is one part of a sample in which actives are shown more often than they occur. A number with no mark means an inactive call. No stated cut-off is given here; in the data, active means survival mostly below about 52% (no sharp cut-off); inactive means mostly above about 56%.

The assay concerns DeltatarO mutant. Kind of assay: growth inhibition of S. aureus wild type versus tarO mutant, primary screen, teichoic acid synthesis inhibitors, RN4220, OD600 (AID 463173). The note with it: OD600, 18 h, hits give low values, screened at 18.75 µg/mL (by protocol).
With `COc1cccc(CCNC(=O)Cn2c(-c3cccs3)cc3ccccc32)c1`, the survival was 70%.

In the case of `O=C(CN1CCC(N2CCCCC2)CC1)Nc1ccc2c(c1)OCCO2`, the survival was 96%.

`O=C(CCS(=O)(=O)c1nc(-c2cccs2)cc(C(F)(F)F)n1)Nc1ccc(F)c(Cl)c1`: the survival was 67%.

Consider `Cc1cc(F)ccc1NC(=O)Cn1nc(N2CCN(c3ccccc3)CC2)ccc1=O`, for which the survival is 80%.

`CCOc1ccccc1NC(=O)CSc1c2c(nc3ccc(Cl)cc13)CCCC2`: the survival is 45% (active).

As to `Cc1cccc(N2CCN(C(=O)c3ccc4c(Cl)c5c(nc4c3)CCCC5)CC2)c1C`, the survival was 93%.

Regarding `Cn1nnnc1SCCCNCc1cccc(OCc2ccc(Cl)cc2)c1`, the survival is -3% (active).

Consider `COc1ccc(Cc2nnc(NC(=O)c3cccs3)s2)cc1OC`, for which the survival was 100%.

As to `CCC(C)NC(=O)CSc1nc(-c2ccc(F)cc2)cc(C(F)(F)F)n1` (stereo not drawn), the survival is 86%.

On to `Cc1cc(Cl)ccc1NC(=O)CS(=O)(=O)c1cccc2nsnc12`, for which the survival was 125%.

For `COc1ccc(-n2nc(C(=O)Nc3ccc(C)cn3)c3c4ccccc4n(C)c3c2=O)cc1Cl`, the survival was 98%.

Regarding `COC(=O)C1=C(C)NC2=C(C(=O)c3ccccc32)C1c1ccc(O)c(OC)c1` (stereo not drawn), the survival was 85%.

For `COc1ccccc1N(CC(=O)NC1CCCCC1)C(=O)c1csnn1`, the survival was 96%.

Take `Fc1ccc(-c2nc(Nc3ccc(F)c(Cl)c3)nc3c2COc2ccccc2-3)cc1`: the survival is 55%.

Regarding `CCN(C(=O)Cn1c(SCC(=O)NCc2ccccc2)nc2ccccc21)c1cccc(C)c1`, the survival was 65%.

`Cc1ccccc1CSc1nnc2[nH]c(=O)cc(C)n12`: the survival was 84%.

As to `CC(C)c1nnc(NC(=O)c2nc(S(=O)(=O)Cc3ccccc3)ncc2Cl)s1`, the survival is 46%.

In the case of `Cc1cc(OCCCn2c(CCNC(=O)C3CCCCC3)nc3ccccc32)ccc1Cl`, the survival was 4% (active).

Regarding `COc1ccc(-c2nc3scc(CCNS(=O)(=O)c4ccccc4F)n3n2)cc1`, the survival was 90%.

Regarding `Brc1ccc(-c2nc(N3CCN(c4ccccc4)CC3)c3ccccc3n2)cc1`, the survival is 117%.

Take `Cc1nn(C)c(C)c1CCNC(=O)Nc1cccc(Cl)c1C`: the survival was 67%.

With `CCOC(=O)c1cnc2c(C(F)(F)F)cccc2c1Cl`, the survival was 82%.

With `Cc1ccccc1-c1noc(-c2nnn(-c3ccccc3C)c2N)n1`, the survival was 94%.

`CC(=O)c1cc2c(cc1N/C(=N/S(=O)(=O)c1ccc(C)cc1)c1ccc(Cl)cc1)OCO2`: the survival is 37% (active).

In the case of `CCN(CC)CCCNc1nc(C)nc2c1nnn2Cc1ccccc1`, the survival is 94%.

With `O=C(CSc1nc(-c2cccs2)nc2cc(=O)[nH]n12)Nc1ccccc1Cl`, the survival was 76%.

Take `CCC(=O)Nc1ccc(-c2nc3ccc(NC(=O)CC)cc3[nH]2)cc1`: the survival was 66%.

`O=c1cc(-c2ccccc2)n2c(SCc3cccc([N+](=O)[O-])c3)nnc2[nH]1`: the survival is 69%.

On to `Fc1ccc(C(NCCc2ccccc2)c2nnc(-c3ccccc3Cl)o2)cc1` (stereo not drawn), for which the survival is 104%.

In the case of `COc1ccc(CCC(=O)NC2CC(=O)N(c3cccc(F)c3)C2)cc1` (stereo not drawn), the survival is 113%.

Consider `Cc1ccc(NC(=O)CCS(=O)(=O)c2ccc3c(c2)oc(=O)n3C)c(Br)c1`, for which the survival was 80%.

For the molecule `NNC1=NC2CS(=O)(=O)CC2S1` (stereo not drawn), the survival was 56%.

In the case of `COC(=O)c1c(C)sc(-c2c(-c3ccc4c(c3)OCCO4)[nH]c3c2c(=O)n(C)c(=O)n3C)c1O`, the survival was 43% (active).

For the molecule `COC(=O)Cn1c(C(O)c2ccccc2)nc2ccccc21` (stereo not drawn), the survival was 71%.

In the case of `COc1ccc(CNCc2c(C(=O)O)c(C)n(Cc3ccccc3C)c2C)cc1OC`, the survival is 91%.

As to `COC(=O)c1c(NC(=O)Nc2ccc(Cl)cc2)sc(C)c1C`, the survival is 74%.

For the molecule `CCc1ccccc1N(C)C(=O)c1cc2c(Cl)nc3ccc(C)cc3c2s1`, the survival is -4% (active).

In the case of `Cc1ccc(-n2ncc(C(=O)NCCN3CCOCC3)c2C2CCN(C(=O)OC(C)(C)C)CC2)c(C)c1`, the survival was 37% (active).

Take `COc1ccc(-c2nc3cc(C(C)C)ccc3o2)cc1NC(=O)COc1ccc(C)cc1C`: the survival was 37% (active).

Turning to `COc1ccc(NC(=O)CSc2nc3ccccc3nc2N2CCCCC2)cc1`, the survival is 18% (active).

For `COc1cccc(C(=O)N2CCN(CCc3ccncc3)CC2)c1`, the survival is 87%.

Take `Cc1cccc(NC(=O)c2sc3nc4n(c(=O)c3c2C)N=C(c2ccc(F)cc2)CS4)c1C`: the survival was 99%.

`CCNc1nc2ccccc2s1`: the survival is 72%.

Turning to `Cc1c(NC(=O)c2sc3ccccc3c2Cl)cccc1-c1nc2ccccc2o1`, the survival is 53%.

`CCC1CCCCN1C(=O)CSc1nc2c([nH]c3ccccc32)c(=O)n1-c1cccc(OC)c1` (stereo not drawn): the survival is 66%.

Turning to `COc1ccc(OCCn2cc(C(=O)c3ccco3)c3ccccc32)cc1`, the survival was 56%.

On to `CCc1cccc(NC(=O)Cn2nc(CC)n3c(cc4cc(C)ccc43)c2=O)c1`, for which the survival was 56%.

Regarding `CCc1ccccc1NC(=O)Cn1ccn(-c2cc(C)cc(C)c2)c(=O)c1=O`, the survival was 67%.

For `CCOc1ccc(-n2nc(CO)c(C(=O)NCc3cccs3)n2)cc1`, the survival is 40% (active).

Regarding `Cc1ccc(OC(=O)CSc2nnc(-c3ccco3)n2-c2ccccc2)cc1`, the survival is 52%.

Regarding `Cc1ccc(NS(=O)(=O)c2ccc3c(c2)NC(=O)CCS3)c(Br)c1`, the survival was -1% (active).

On to `COc1ccc(CNc2nc(-c3ccco3)nn2C(=O)CC(C)C)cc1`, for which the survival is 103%.

For `COc1cccc(CNC(=O)CCn2c(=O)c3cccn3c3cccnc32)c1OC`, the survival is 98%.

Regarding `Clc1ccc(-c2nc3ncccn3c2Nc2ccc3c(c2)OCCO3)cc1`, the survival was 89%.

For the molecule `O=C(/C=C/c1ccco1)OCCN1CCOCC1`, the survival is 69%.

On to `Cc1nc(-c2ccc(S(=O)(=O)N3CCN(c4cccc(Cl)c4)CC3)cc2)co1`, for which the survival was 91%.

Take `CCC(=O)N1CCc2cc(Br)cc(S(=O)(=O)CCC(=O)Nc3ccccc3C)c21`: the survival was 87%.

Take `CCc1nc2ccc(C(=O)NCCc3ccc(OC)c(OC)c3)cc2nc1CC`: the survival was 88%.

Values taken from PubChem BioAssay AID463173 (ICCB-Longwood Screening Facility, Harvard Medical School, 2010).
